Screens: PubChem, National Center for Advancing Translational Sciences (NCATS)
This is a sample that favours compounds with a hit; in the whole collection about 21% have one here.
TDP1 cell CPT: growth inhibition of DT40 Tdp1-/-;hTDP1 cells with camptothecin (screen for TDP1 inhibitors) | chicken DT40 Tdp1-/-;hTDP1 cells + 20 nM CPT, ATP luminescence, 48 h | 420,000 compounds, 12% hits | Potency, µM (series often up to 46.2 µM), for inactives: at the top dose activity change, negative = growth inhibition, usual class: inhibitors | AID 686979; note: potency is the fitted concentration of half-maximal effect; % is set by controls: 0 for no effect and ±100 for the full control effect; nearly all actives have a fitted effect of over 55% in size
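Cell growth measured by CellTiter-Glo luminescence after a minimum 48 h, 37 C compound exposure with 20 nM CPT in Tdp1-knockout DT40 cells stably expressing hTDP1, seeded 400/well; qHTS titration format.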
D3 antag: antagonists of human D3 dopamine receptor | P35462 | D3R cells, DiscoveRx beta-arrestin luminescence, antagonist mode; stronger effect = lower value | max response, negative = inhibition, % | 360,000 compounds, 2.5% hits; in the data active = max response below about -50%; inconclusive = no clear call, values can overlap the other calls; note: % is set by controls: 0 for no effect and ±100 for the full control effect
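Cells plated overnight at 1500 cells/well, then exposed to library compounds with dopamine controls for 90 minutes at 37 degrees C. DiscoveRx reagent added for 30–60 minutes at room temperature; luminescence read, quantitative HTS format.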
ClpP mod: qHTS Assay for Activators of ClpP | ATP-dependent Clp protease proteolytic subunit (Bacillus subtilis (strain 168)), P80244 | purified B. subtilis ClpP, FRET peptide cleavage, 20 min | Potency, µM (doses to about 57.5 µM), inactives show at the top dose activity change, negative = active | 340,000 compounds, 1.9% hits | AID 651965, 2013; active = well fitted falling curve with a large enough effect; inconclusive = small, poorly fitted or top-dose-only effect; inactive = no such curve, though single readings can be large or run the other way; note: potency is the fitted concentration of half-maximal effect; the source files actives as falling curves though it sought activators and does not explain the sign; nearly all actives have a fitted effect of over 65% in size
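Purified B. subtilis ClpP, 10 microg/mL final in Tris/HCl pH8 with KCl, BSA, glycerol and Tween-20, cleaved an Abz/nitrotyrosine-quenched decapeptide. Fluorescence (ex 320, em 430) was read at 0 and 20 min at room temperature. Delta was normalized to 5.8 microM ADEP and DMSO/no-enzyme controls.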
TDP1 cell noCPT: qHTS for Inhibitors of human tyrosyl-DNA phosphodiesterase 1 (TDP1): qHTS in cells in absence of CPT; DT40 Tdp1-/- hTDP1 cells, no CPT, ATP luminescence, 48 h; Potency, µM (titrated, usually from 46.2 µM), for inactives: top-dose activity change, negative = growth inhibition, hits mostly inhibitors; 420,000 compounds, 15% hits; AID 686978, 2013; note: potency is the fitted concentration of half-maximal effect; % is set by controls: 0 for no effect and ±100 for the full control effect; nearly all actives have a fitted effect of over 55% in size
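Chicken DT40 Tdp1-/- cells complemented with human TDP1, screened without camptothecin (DMSO vehicle only), 400 cells/well. Compounds pin-transferred, cells incubated at 37 °C for at least 48 hr. Growth read as ATP-dependent luminescence (CellTiter-Glo, 30 min at RT).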
D3 ag: agonists of human D3 dopamine receptor; P35462; D3R DiscoveRx beta-arrestin cells, luminescence, 90 min; max activation, %; 410,000 compounds, 0.58% hits; AID 652048; in the data active = max activation above about 30%; note: 0% is about no effect
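Agonist-mode cell screen: cells plated at 1500/well and incubated overnight at 37 °C, then exposed to library compounds for 90 min at 37 °C. Detection reagent was added for 30–60 min at room temperature, and luminescence was read.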
IL1B secr inh: inhibitors of inflammasome signaling (IL-1 beta secretion). THP-1 LPS/ATP IL-1B secretion, AlphaLISA, 16 h; stronger effect = lower value. activity change, % at 57.5 µM. 360,000 compounds, 4.7% hits. AID 743279; in the data active = activity change below about -50%; inconclusive = mostly about -30% to -49%; note: % is set by controls: 0 for no effect and ±100 for the full control effect
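THP-1 cells pretreated 1 hr with compounds (up to 57.5 uM final), then stimulated with LPS (250 ng/mL final) plus ATP (1.25 mM final); secreted IL-1B measured by AlphaLISA after 16 hr, decreased signal indicating inhibition.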
* = called active by the depositor; ? = inconclusive; . = no result shown; ! = not confirmed by another sample. Unless noted, calls come from the whole dose curve; as a rule, active = well fitted inhibition curve with a large enough effect; inconclusive = small, poorly fitted or top-dose-only effect; inactive = flat fitted curve, though single readings scatter.

SMILES	TDP1 cell CPT	D3 antag	ClpP mod	TDP1 cell noCPT	D3 ag	IL1B secr inh
COc1ccccc1NC(=O)C1=C(C)Nc2nc3ccccc3n2C1c1ccccc1Cl (centres undefined)	14.6µM*	.	5.6%	?	-2.3	.
c1ccc(Cn2c(CNc3nc4ccccc4n3CCN3CCOCC3)nc3ccccc32)cc1	?	-54.2*	-1.6%	?	-13.1	-20.5
C/C(=N\OC(=O)Nc1ccc(Cl)cc1)c1ccc(F)c(F)c1	2.0%	0.1	.	?	-8.0	-86.9*
CN1CCN(c2ncc3nc(CCc4ccccc4)c(=O)n(Cc4cccs4)c3n2)CC1	?	.	.	20.6µM*	.	.
CN(CC(=O)Nc1ccccc1Br)C(=O)c1cccnc1Nc1cccc(C(F)(F)F)c1	?	-21.9	2.7%	?	4.1	-25.4
Cc1ccc(NC(=O)c2cnccn2)cc1C	6.6%	-5.4	0.4%	6.1%	-0.3	-0.7
CCOC(=O)C1CC(c2ccccc2)=NNC1=O (centres undefined)	12.4%	6.7	.	4.7%	6.3	6.3
O=C1CCSc2ccc(S(=O)(=O)Nc3ccc(Cl)c(C(F)(F)F)c3)cc2N1	.	.	1.2%	.	-8.8	.
CCCNc1ncc2c(=O)[nH][nH]c(=O)c2n1	18.3%	?	.	-5.9%	-16.1	7.0
COCCNC(=O)C1(C)CCN(C(=O)c2ccc3c(c2)C(C)(C)CCC3(C)C)C1 (centres undefined)	?	?	2.1%	25.9µM*	-0.6	27.8
N#Cc1ccccc1CSc1ccc(-c2nc3ccccc3[nH]2)cn1	?	19.7	-21.0%	?	-5.5	-70.5*
COc1cc(N)ccc1Nc1c2ccccc2nc2ccccc12	0.82µM*	?	4.5%	1.46µM*	-14.3	-24.0
O=C(Nc1ccc(Cl)cc1)Nc1ccccc1CC[N+](=O)[O-]	13µM*	13.2	.	?	-1.3	-14.7
COc1ccc(S(=O)(=O)N2CC(C)OC(C)C2)cc1C(=O)N1CCCCC1 (centres undefined)	?	-3.8	-1.7%	?	13.0	15.0
O=C(COC(=O)CNC(=O)c1ccccc1F)NC1CC1	6.9%	5.7	.	-11.3%	1.5	18.1
COc1ccc(-c2cccc(-c3cc(=O)oc4cc(OC)c(OC)c(OC)c34)c2)cc1	?	41.9	?	?	7.9	71.8
CCOC(=O)c1c(NC(=O)c2ccco2)sc(C(=O)N2CCCC2)c1C	?	38.8	-4.8%	?	0.4	-13.2
Clc1nc(CN2CCOCC2)nc2sc3c(c12)CCC3	9.6%	-8.7	-4.4%	1.3%	-0.1	-29.7
O=C1NC(=S)N(C(=O)c2ccc(F)cc2)/C1=C/c1ccccc1	23.1µM*	3.5	-6.4%	13µM*	-1.3	-15.8
O=C(Nc1ccc(F)c([N+](=O)[O-])c1)C(=O)c1c(O)[nH]c2ccccc12	18.4µM*	?	.	13µM*	-15.5	0.5
Cc1ccc(N2C(=O)/C(=C\c3ccc(C(C)C)cc3)N=C2SC2CCOC2=O)cc1 (centres undefined)	?	?	-1.7%	?	-10.9	3.7
COc1ccc(OC)c(Nc2nc(N)nc(-c3cc4ccccc4o3)n2)c1	?	57.7	-20.4%	18.4µM*	6.1	-5.9
CCN(CC)C(=O)C1=C(C)N(CCCOC)C(=O)C(CC(=O)NC2CCCC2)C1 (centres undefined)	3.7%	20.0	0.2%	1.9%	1.2	7.5
COC(=O)c1c(OCc2ccccn2)cc(=O)n2c1CCN(C(=O)c1n[nH]c3c1CCCC3)CC2	0.4%	.	.	-7.2%	.	.
COCCNC(=O)c1ccc(C(=O)NCCOC)s1	-14.5%	-4.0	1.5%	-4.7%	-7.1	-1.3
SMILES	TDP1 cell CPT	D3 antag	ClpP mod	TDP1 cell noCPT	D3 ag	IL1B secr inh
C=CCS(=O)(=O)N1CCCC(Cc2ccccc2C)(C(=O)OCC)C1 (centres undefined)	-0.7%	-2.2	0.1%	?	-0.9	0.7
CN(C)Cc1nnnn1-c1cccc(-n2nnnc2CN(C)C)c1	21.2%	-3.8	.	-20.1%	18.3	8.9
Cc1nc(-c2cccc(NC(=O)Nc3ccc([N+](=O)[O-])cc3)c2)no1	5.17µM*	.	-2.6%	4.61µM*	-2.1	.
COC(=O)c1cc2nc(-c3ccc(OC)c(OC)c3)cc(C(F)(F)F)n2n1	-0.3%	-69.8*	3.16µM*	3.5%	0.0	-6.0
COc1c(O)cc(O)c2c(=O)cc(-c3ccccc3)oc12	?	-18.0	1.8%	?	20.4	?
COC(=O)c1c(NC(=O)CS(=O)(=O)c2ccccc2)sc(C)c1C	?	-14.2	-18.5%	20.6µM*	-10.1	-6.7
CC(C)COCC(CN(Cc1ccccc1)c1ccccc1)N1CCCC1 (centres undefined)	10µM*!	0.0	-0.8%	25.9µM*	-57.2	-82.6*
COCC(=O)N1CCC[C@@]2(CCN(C(=O)Nc3cccc(C#N)c3)C2)C1	14.8%	.	.	-1.9%	.	.
COCCNC(=O)NC(=O)CN1CCCc2ccccc21	-11.8%	0.0	-3.4%	-7.9%	-20.8	18.5
Cc1ccc(SCCNC(=S)Nc2cc(C)cc(C)c2)cc1	?	41.1	1.5%	?	-8.0	-3.3
O=C(Nc1ccc(F)cc1)N1CCN(C(=O)C2CCCO2)CC1 (centres undefined)	-12.2%	4.0	1.8%	17.0%	1.8	12.4
Cc1ccc(S(=O)(=O)c2c(N)n(Cc3ccco3)c3nc4ccccc4nc23)cc1C	?	22.3	11.2µM*	?	0.4	?
Cn1c(=O)cc(Nc2ccc(Cl)cc2)[nH]c1=O	?	1.2	.	20.6µM*	-2.0	40.9
O=C(CCCN1CCC(n2c(=S)[nH]c3ccccc32)CC1)c1ccc(F)cc1	?	.	.	?	-24.8	.
O=C(N/C(=C/c1cccc([N+](=O)[O-])c1)C(=O)N1CCOCC1)c1ccccc1Br	-1.5%	0.0	1.3%	-7.3%	-26.2	14.5
